Laboratory results: PubChem BioAssay AID686979 (National Center for Advancing Translational Sciences (NCATS), 2013)
About 50,000 (12%) of roughly 420,000 compounds were called active. Inconclusive results (about 26%) are left out. Calls come from the whole dose curve; as a rule, active = well fitted inhibition curve with a large enough effect; inconclusive = small, poorly fitted or top-dose-only effect; inactive = flat fitted curve, though single readings scatter. Shown is part of a subset that was picked to be rich in actives.

Assay: qHTS for Inhibitors of human tyrosyl-DNA phosphodiesterase 1 (TDP1): qHTS in cells in presence of CPT; note: nearly all actives have a fitted effect of over 55% in size
Details: chicken DT40 Tdp1-/-;hTDP1 cells + 20 nM CPT, ATP luminescence, 48 h; series mostly up to 46.2 µM; activity change, negative = growth inhibition: at the top concentration
In short: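 Cell growth measured by CellTiter-Glo luminescence after a minimum 48 h, 37 C compound exposure with 20 nM CPT in Tdp1-knockout DT40 cells stably expressing hTDP1, seeded 400/well; qHTS titration format.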
% is set by controls: 0 for no effect and ±100 for the full control effect; potency is the fitted concentration of half-maximal effect.

Structure (SMILES)	activity change, negative = growth inhibition	Potency
CC(C)c1nc2cc(C(=O)NC(C)c3cnn(C)c3)ccc2o1 (configuration not stated)	4.73% (inactive)	–
CCOC(=O)c1sc(NC(=O)CSc2nnc(-c3ccco3)o2)c(C(=O)OCC)c1C	-25.3% (inactive)	–
Cn1c(Cc2cccc3ccccc23)nnc1SCC(=O)N1CCN(c2cccc(Cl)c2)CC1	–	23.1 µM (active)
Cc1ccccc1NC(=O)Cc1nc(COC(=O)c2ccc(C(F)(F)F)cc2)cs1	-13% (inactive)	–
CC1(C(=O)NS(=O)(=O)Cc2cccc(Cl)c2)CCN1C(=O)Cc1ccc(Cl)cc1Cl (configuration not stated)	-18.1% (inactive)	–
CC(=O)Nc1ccc(NC(=O)CN2CCCC(C)C2)c(Cl)c1 (configuration not stated)	-20.9% (inactive)	–
CC(=O)NC(=S)NNC(=O)c1ccc(Br)cc1	–	6.51 µM (active)
CN1CCN(C(=O)c2ccc(-c3ccc(Br)cc3)o2)CC1	-29.6% (inactive)	–
O=C(Cc1ccc(S(=O)(=O)N2CCOCC2)s1)Nc1ccc(Br)c(C(F)(F)F)c1	–	14.6 µM (active)
COc1ccc(-c2c(C#Cc3ccccc3)c3ccccc3n2C)cc1	-25.1% (inactive)	–
CC(C)N(C(=O)Cn1cc(SCC(=O)N2CCCC2)c2ccccc21)C(C)C	10.2% (inactive)	–
Oc1ccc2ccccc2c1N=Nc1nccs1	–	1.16 µM (active)
Cc1cc(S(=O)(=O)Nc2ccc(C(=O)NCC(c3ccco3)N3CCCC3)cc2)ccc1F (configuration not stated)	-19.1% (inactive)	–
O=C(CSc1nnc(-c2ccc([N+](=O)[O-])cc2)o1)Nc1ccccn1	-12.2% (inactive)	–
CCCCc1c(-c2ccc(Cl)cc2)ncn1CCc1ccccc1OC	–	4.61 µM (active)
C=CCn1c(SCc2ccc(C(=O)NCCO)cc2)nc2ccccc2c1=O	-9.74% (inactive)	–
COc1cc(OC)cc(C(=O)Nc2nnc(SCC(=O)NCC3CCCO3)s2)c1 (configuration not stated)	-19.8% (inactive)	–
CCc1cccc(CC)c1NC(=S)NCc1ccc2[nH]c(C)cc2c1	–	23.1 µM (active)
O=C(COC(=O)c1n[nH]c2ccccc12)NCc1ccccc1	–	inactive
Cc1sc2ccccc2c1CNC[C@H]1O[C@@H](n2ccc(=O)[nH]c2=O)[C@H](O)[C@@H]1O	0.888% (inactive)	–
CC(C)CNC(=O)C(=O)NCC(c1ccc2c(c1)OCO2)N1CCOCC1 (configuration not stated)	3.18% (inactive)	–

Structure (SMILES)	activity change, negative = growth inhibition	Potency
Cc1cc2ccccc2n1CCNC(=O)c1ccc(F)cc1	–	14.6 µM (active)
CCc1ccc(-n2c(=S)sc3c(=O)n(-c4ccccc4OC)c(=S)[nH]c32)cc1	-29.9% (inactive)	–
Cc1ccccc1NC(=O)CSc1ccc2nnc(-c3ccccn3)n2n1	-15.4% (inactive)	–
COc1ccc(Nc2cc(Cl)ccc2C(=O)O)cn1	-2.52% (inactive)	–
CC(=O)c1cc(C#N)c(N2CCCCC2)nc1C	-24.1% (inactive)	–
CCN1CCC(O)(/C=C/c2ccc(C)cc2)C(C(=O)/C=C/c2ccc(C)cc2)C1 (configuration not stated)	–	3.66 µM (active)
CCn1nnnc1SCC(=O)Nc1ccc(N(C)C)cc1	-12.1% (inactive)	–
Fc1ccccc1Cc1ccc(Cl)nn1	1.4% (inactive)	–
Cc1ccccc1Nc1nc(N)nc(COC(=O)CCC(=O)c2ccc(F)cc2)n1	-18.4% (inactive)	–
O=C(NNC(=S)Nc1ccc(Br)cc1Cl)c1ccco1	1.82% (inactive)	–
CCOC(=O)/C(=C\c1ccc([N+](=O)[O-])cc1)C(=O)c1cc(C(C)=O)c(Nc2ccccc2)s1	–	0.58 µM (active)
CCOC(=O)CSc1nc2c(c(=O)n(Cc3ccccc3Cl)c(=O)n2C)n1C	-1.36% (inactive)	–
Fc1ccc(COc2ccc(-c3nnco3)cc2)cc1	-5.2% (inactive)	–
CC(=O)Nc1cccc(NC(=O)CSc2cn(CC(=O)N3CCCC3)c3ccccc23)c1	-26.7% (inactive)	–
Cc1ccc(NC(=O)CN(C)C(=O)c2ccc(Cl)c(S(=O)(=O)NCc3ccco3)c2)cc1	-11% (inactive)	–
O=C1/C(=C\c2ccccc2Cl)SC(=S)N1CCC(=O)N1CCCc2ccccc21	–	6.51 µM (active)
O=C(c1ccc2c(c1)N(Cc1ccccc1F)C(=O)c1ccccc1S2(=O)=O)N1CCOCC1	-19% (inactive)	–
Cc1ccc(C(=O)NCCN2CCOCC2)cc1C	-17.7% (inactive)	–
Cn1c(-c2ccc(C(F)(F)F)cc2)cc2onc(-c3ccccc3)c2c1=O	-14.9% (inactive)	–
COc1ccccc1OCC(=O)Nc1nnc2n1CCS2	-2.33% (inactive)	–
Cc1cc(C)c2oc(C(=O)Nc3ccc(S(=O)(=O)N4CCCCCC4)cc3)cc(=O)c2c1	-6.28% (inactive)	–

Structure (SMILES)	activity change, negative = growth inhibition	Potency
CCOc1c(CNCc2ccc(C(=O)O)cc2)cccc1OC	12.2% (inactive)	–
Cc1nc2c(c(C)nn2-c2ccccc2)c(C)c1C	0.197% (inactive)	–
COc1ccc(NC(=O)c2cnc(NS(=O)(=O)c3ccccc3)nc2)cc1	1.22% (inactive)	–
COc1cc2c(cc1OC)CN(C(C)C(=O)Nc1cccc(S(=O)(=O)N3CCOCC3)c1)CC2 (configuration not stated)	-54.2% (inactive)	–
Cc1nc(-c2ccc([N+](=O)[O-])cc2)c(-c2ccccc2)o1	-23% (inactive)	–
COc1cccc(C(c2c(O)cc(C)n(Cc3ccco3)c2=O)N2CCN(c3ccccc3)CC2)c1 (configuration not stated)	-10.4% (inactive)	–
Cc1ccc(NC(=O)CSc2nnc3[nH]c(=O)cc(C)n23)cc1Cl	12.9% (inactive)	–
CNC(=O)C[C@H]1C(=O)N(c2ccc(OC)cc2)C[C@@H]1Cc1ccccc1	-26.9% (inactive)	–
Cc1ccc2nc(N3C(=O)C(O)=C(C(=O)c4ccco4)C3c3cccc(O)c3)sc2c1 (configuration not stated)	-0.56% (inactive)	–
Cc1cccc(-n2cc(CN3CCN(C(=O)c4ncn[nH]4)CC3)c(-c3cccc(F)c3)n2)c1	-0.232% (inactive)	–
CN(CCc1ccccn1)C(=O)c1ccc(OC2CCN(Cc3ccccn3)CC2)cc1	-2.64% (inactive)	–
Cc1ccc(CNC(=O)C2CCCN2S(=O)(=O)c2ccc3c(c2)C(C)(C)C(=O)N3C)cc1 (configuration not stated)	-4.08% (inactive)	–
O=C(NCCc1ccc(F)cc1)c1ccc2nccnc2c1	-16.7% (inactive)	–
Cc1cccc(C)c1NC(=O)N1CC=C(n2c(=O)[nH]c3ccccc32)CC1	–	14.6 µM (active)
CC(C)NC(=O)c1ccccc1S(=O)c1ccccc1C#N (configuration not stated)	-8.19% (inactive)	–
O=C(COC(=O)CCc1nc2ccccc2c(=O)[nH]1)Nc1ccc(N2CCOCC2)cc1	-14.7% (inactive)	–
Cc1nc(C(F)(F)F)ccc1C(=O)N1CCC1(C)C(=O)NS(=O)(=O)c1ccccc1Cl (configuration not stated)	-5.55% (inactive)	–
CC(=O)c1ccccc1NC(=O)COC(=O)C1COc2ccccc2O1 (configuration not stated)	0.997% (inactive)	–
Cc1nn(C)c(Cl)c1CN1CCC(Oc2ccc(C(=O)N3CCCC3)cc2)CC1	-21.7% (inactive)	–
CCCN(CC(=O)Nc1ccccc1C)C(=O)c1cc(=O)[nH]c2ccccc12	15.5% (inactive)	–
